Each structure is given as a SMILES string. Screen size: about 350,000 compounds; about 5,500 (1.6%) were called active.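 Rule for the calls: active = significant combined selectivity score with lowered wild-type GFP, culture density cut under 30%, mutant RFP and density less affected; inactive = any of these conditions unmet.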 Only a selection was taken, and actives are over-represented in it overall.

The test is described as follows: reduced GFP signal of wild-type E. coli, primary screen, bacterial rRNA inhibitor project, GFP/RFP fluorescence, OD600, single point (AID 720706). The note with it: E. coli WT GFP vs humanized-ribosome RFP mutants, 24 h; GFP signal change (wild-type ribosome): stronger effect = lower value, DMSO median 0, no signal -100; OD600 change: measured here: OD600 growth, DMSO median 0, no signal -100; RFP signal change: measured here: RFP humanized mutant strains, DMSO median 0, no signal -100, concentration not given here.
`Cc1nnc(SCc2ccc(C(=O)c3ccc(Cl)cc3)o2)n1-c1ccccc1`: the GFP signal change (wild-type ribosome) is -32.1% (active), the OD600 change is -22.7% and the RFP signal change was 3.57%.

Take `O=C(c1ccc(N2CCOCC2)c([N+](=O)[O-])c1)N1CCN(c2ccccc2F)CC1`: the GFP signal change (wild-type ribosome) is -19.6% (inactive), the OD600 change turned out to be -35.6% and the RFP signal change is -4.01%.

As for `Cc1ccc(C(=O)NN(CCC#N)C2=NS(=O)(=O)c3ccccc32)cc1`, the GFP signal change (wild-type ribosome) was 11% (inactive), the OD600 change was 11% and the RFP signal change turned out to be 1.04%.

As to `CSc1nc(-c2ccco2)nn1C(=O)c1ccccc1Cl`, the GFP signal change (wild-type ribosome) was -25.9% (active), the OD600 change is -15.3% and the RFP signal change came out at 0.841%.

`CC(C)NC(=O)Nc1ccc2c(c1)CC(=O)N([C@@H](C)CO)C[C@@H](C)[C@H](CN(C)Cc1ccc(C(F)(F)F)cc1)O2`: the GFP signal change (wild-type ribosome) is 2.02% (inactive), the OD600 change was -34.5% and the RFP signal change is -0.097%.

In the case of `CO[C@H]1CN(C)C(=O)c2ccc(NC(C)=O)cc2OC[C@@H](C)N(C(=O)CN(C)C)C[C@@H]1C`, the GFP signal change (wild-type ribosome) is -1.24% (inactive), the OD600 change is 6.54% and the RFP signal change was -4.25%.

Take `CC(=O)N1N=C(c2ccccc2)OC1c1cccnc1` (stereo unspecified): the GFP signal change (wild-type ribosome) was 9.41% (inactive), the OD600 change was -5.18% and the RFP signal change is -3.3%.

As to `CN1CCN(c2nc(Nc3ccc(O)cc3)nc3ccccc23)CC1`, the GFP signal change (wild-type ribosome) is -21.6% (active), the OD600 change is 2.64% and the RFP signal change came out at 1.85%.

`CC1CN(c2nc(Nc3ccccc3)nc(N)c2[N+](=O)[O-])CC(C)O1` (stereo unspecified): the GFP signal change (wild-type ribosome) was -35.4% (inactive), the OD600 change was -33.8% and the RFP signal change was -0.525%.

For `O=C(c1ccccc1)N1CC(=O)N2[C@@H](CO)[C@H](c3ccc(C#CC4CC4)cc3)[C@@H]2C1`, the GFP signal change (wild-type ribosome) is 4.2% (inactive), the OD600 change is 0.601% and the RFP signal change was determined as -2.44%.

As to `COc1ccc(C(=O)C2CCCN(C(=O)c3ccc(OC)o3)C2)c(C)c1` (stereo unspecified), the GFP signal change (wild-type ribosome) is -3.94% (inactive), the OD600 change amounted to -8.41% and the RFP signal change worked out at -1.22%.

Consider `C=CCNC(=O)c1ccccc1NC(=O)c1ccc(Cl)c(S(=O)(=O)Nc2cccc(C)c2C)c1`, for which the GFP signal change (wild-type ribosome) was -40% (active), the OD600 change is -4.93% and the RFP signal change was determined as 9.21%.

For the molecule `CN(C)c1nc(=Nc2cccc(Cl)c2)ss1`, the GFP signal change (wild-type ribosome) was -20.6% (active), the OD600 change was -16.1% and the RFP signal change is 6.27%.

On to `CC1CCN(C(=S)NC(=O)c2ccccc2Br)CC1`, for which the GFP signal change (wild-type ribosome) is 6.21% (inactive), the OD600 change came to 4.62% and the RFP signal change is -0.105%.

As for `Cc1cccc(NC(=S)NCCc2ccc(Cl)cc2)c1C`, the GFP signal change (wild-type ribosome) is -5.8% (inactive), the OD600 change stood at -24.2% and the RFP signal change is 6.65%.

Turning to `Cc1cc(C)c2cc(CN(Cc3cccs3)Cc3nnnn3CC3CCCO3)c(=O)[nH]c2c1` (stereo unspecified), the GFP signal change (wild-type ribosome) was -37.2% (active), the OD600 change was -22.2% and the RFP signal change is -2.73%.

Consider `C[C@@H]1CN(C)C(=O)c2cccc(N(C)C)c2O[C@H]1CN(C)S(C)(=O)=O`, for which the GFP signal change (wild-type ribosome) is 0.02% (inactive), the OD600 change was -2.43% and the RFP signal change is -4.17%.

Consider `Cc1ccc(NC(=O)c2sc3nc(N)c(C#N)cc3c2N)cc1`, for which the GFP signal change (wild-type ribosome) was 1.14% (inactive), the OD600 change is 1.53% and the RFP signal change stood at 1.97%.

Regarding `N#CCC(=O)N/N=C/c1cn(Cc2ccc3ccccc3c2)c2ccccc12`, the GFP signal change (wild-type ribosome) was 1.46% (inactive), the OD600 change was -2.06% and the RFP signal change came out at 0.715%.

Take `C[C@H](CO)N1C[C@H](C)[C@H](CN(C)C(=O)Nc2cccc3ccccc23)OCCCC[C@H](C)Oc2ccc(NC(=O)Nc3ccc4c(c3)OCO4)cc2C1=O`: the GFP signal change (wild-type ribosome) was 2.1% (inactive), the OD600 change was found to be 5.33% and the RFP signal change is -1.79%.

As to `Cc1ccc(S(=O)(=O)NC(C)C(=O)NCc2ccc(Cl)cc2)cc1` (stereo unspecified), the GFP signal change (wild-type ribosome) was -22.7% (active), the OD600 change was -10.8% and the RFP signal change was -4.03%.

As for `Cc1ccccc1-c1ccc([C@H]2[C@H](CO)N3C(=O)CN(C(=O)c4cccnc4)C[C@@H]23)cc1`, the GFP signal change (wild-type ribosome) is -0.83% (inactive), the OD600 change came out at -6.48% and the RFP signal change is 5.21%.

Consider `O=C(NC(=S)Nc1ncccn1)c1ccccc1Br`, for which the GFP signal change (wild-type ribosome) is -2.07% (inactive), the OD600 change turned out to be 4.96% and the RFP signal change is -3.8%.

Regarding `CN1c2ccc(-c3ccccc3)cc2[C@@H]2[C@@H](CCN2C(=O)NC2CCCC2)[C@H]1CO`, the GFP signal change (wild-type ribosome) is -26.6% (inactive), the OD600 change is -47.4% and the RFP signal change turned out to be 16.9%.

Take `Cc1[nH]c2ccccc2c1/C=C(/C#N)C(=O)NC(C)C`: the GFP signal change (wild-type ribosome) is -4.98% (inactive), the OD600 change worked out at 5.32% and the RFP signal change was -3.18%.

For the molecule `Clc1ccc(C[n+]2cc(-c3ccc(Cl)cc3)n3c2CCC3)cc1`, the GFP signal change (wild-type ribosome) was -41.8% (inactive), the OD600 change was -50.2% and the RFP signal change was -12.3%.

`CO[C@@H]1CN(C)C(=O)c2ccc(NC(=O)Nc3cc(F)ccc3F)cc2OC[C@@H](C)N(C)C[C@@H]1C`: the GFP signal change (wild-type ribosome) is -5.36% (inactive), the OD600 change is -19.5% and the RFP signal change came to 0.48%.

`NS(=O)(=O)c1cccc(NC(=O)CSc2nc3ccccc3n2-c2ccccc2)c1`: the GFP signal change (wild-type ribosome) is -43.3% (active), the OD600 change is -4.95% and the RFP signal change came out at 0.431%.

As to `COc1cccc(C(=O)NCCSc2ccc(Br)cc2)c1`, the GFP signal change (wild-type ribosome) is -49.8% (inactive), the OD600 change was determined as -75.8% and the RFP signal change stood at -16.7%.

Take `CC(C)Cc1nnc(NC(=O)CCc2ccccc2)s1`: the GFP signal change (wild-type ribosome) was 2.89% (inactive), the OD600 change was 0.415% and the RFP signal change is 0.86%.

With `Cc1cc(C)n2nc(C(=O)N3CCN(Cc4ccc5c(c4)OCO5)CC3)nc2n1`, the GFP signal change (wild-type ribosome) was 6.71% (inactive), the OD600 change is 4.13% and the RFP signal change was -0.674%.

Consider `Cc1nn(C)cc1C(=O)Nc1ccccc1Br`, for which the GFP signal change (wild-type ribosome) is 1.8% (inactive), the OD600 change amounted to 6.79% and the RFP signal change came out at -7.21%.
